Hits are enriched below; roughly 6% of the tested compounds scored in any of these assays.
D1 potentiator = enhances dopamine response at the human D1 receptor; hit rate 0.036% among 360,000; P21728; potentiation, % at 10 µM; HEK293 TREx D1 cells, calcium flux, dopamine EC20 potentiation; AID 504651; in the data active = potentiation above about 30%; note: 0% is about no effect
D1 antagonist = blocks dopamine activation of the human D1 receptor; P21728; HEK293 TREx D1 cells, calcium flux, dopamine EC80; active compounds read low; activity change, negative = inhibition, % at 10 µM; hit rate 3.2% among 360,000; AID 504652; in the data active = activity change below about -30%; note: % is set by controls: 0 for no effect and ±100 for the full control effect
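Inducible Hek293 Trex D1 cells (tetracycline, overnight, 30 C). Calcium dye 30–90 min RT. Antagonist mode: EC80 dopamine added after 180 s compound read.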
D1 ag = human D1 receptor agonism. AID 504660. P21728. activation, % at 2 µM. hit rate 1% among 360,000. HEK293 T-REx D1 cells, calcium flux, agonist mode; in the data active = activation above about 30%; note: 0% is about no effect
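Agonism was scored from calcium flux recorded over 180 s (1 read/s) after pintool compound addition, following a 10-cycle baseline. Cells were inducible force-coupled HEK293 TREx D1, plated overnight at 30 C and loaded with no-wash calcium dye.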
DRD3 agonist = activates the human D3 dopamine receptor; AID 652048; P35462; D3R DiscoveRx beta-arrestin cells, luminescence, 90 min; max activation, %; hit rate 0.58% among 410,000; in the data active = max activation above about 30%; note: 0% is about no effect
Target sequence (P35462 whole entry, looked up): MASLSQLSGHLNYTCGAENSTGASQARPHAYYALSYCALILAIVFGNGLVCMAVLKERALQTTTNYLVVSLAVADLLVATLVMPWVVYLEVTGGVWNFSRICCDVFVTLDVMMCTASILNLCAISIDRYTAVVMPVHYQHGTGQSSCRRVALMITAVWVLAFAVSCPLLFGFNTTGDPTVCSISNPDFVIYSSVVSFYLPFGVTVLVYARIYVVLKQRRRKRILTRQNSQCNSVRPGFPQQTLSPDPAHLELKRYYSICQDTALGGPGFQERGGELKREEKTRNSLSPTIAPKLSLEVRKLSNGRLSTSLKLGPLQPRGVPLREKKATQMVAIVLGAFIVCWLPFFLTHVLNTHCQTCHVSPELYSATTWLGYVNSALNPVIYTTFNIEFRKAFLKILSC
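Cells at 1500/well, incubated overnight, then treated with pinned compounds (dopamine as control) for 90 min at 37 degrees C. DiscoveRx reagent added for 30 - 60 minutes at room temperature; luminescence read.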
DRD3 antagonist = antagonists of human D3 dopamine receptor. P35462. D3R cells, DiscoveRx beta-arrestin luminescence, antagonist mode; active compounds read low. max response, negative = inhibition, %. hit rate 2.5% among 360,000; in the data active = max response below about -50%; inconclusive = no clear call, values can overlap the other calls; note: % is set by controls: 0 for no effect and ±100 for the full control effect
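Cells plated overnight at 1500 cells/well, then exposed to library compounds with dopamine controls for 90 minutes at 37 degrees C. DiscoveRx reagent added for 30–60 minutes at room temperature; luminescence read, quantitative HTS format.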
Starred values were filed as active, the others as inactive; ! = not active in a repeat.

What do the screens show for `N#C/C(=C\c1ccc(-c2ccc(Cl)c(C(=O)O)c2)o1)c1nc2ccccc2[nH]1`?
D1 potentiator: 0; D1 antagonist: 10; D1 ag: 14; DRD3 agonist: 5

Results for Nc1nonc1-n1nnc(C(=O)N/N=C/c2ccc(F)cc2)c1-c1ccc2c(c1)OCO2 ?
D1 potentiator: 3; D1 antagonist: 7; D1 ag: 2; DRD3 agonist: -2; DRD3 antagonist: -5

What do the screens show for `Cc1onc(-c2ccccc2)c1C(=O)c1c[nH]c(C(=O)NCc2ccccn2)c1`?
D1 potentiator: -6; D1 antagonist: 1; D1 ag: 4; DRD3 agonist: 7; DRD3 antagonist: 6

What do the screens show for `COc1ccc(S(=O)(=O)c2c(Nc3cccc(C)c3C)sc(C(=O)c3ccccc3)c2N)cc1`?
D1 potentiator: 1; D1 antagonist: -27; D1 ag: 38*; DRD3 agonist: -6

How did CCC(=O)NC(=S)Nc1ccc(NC(=O)c2ccccc2[N+](=O)[O-])cc1 do in these assays?
D1 potentiator: -11; D1 antagonist: -9; D1 ag: 0; DRD3 agonist: 5; DRD3 antagonist: -12

How did Cn1c(=O)n(CCOc2ccc([N+](=O)[O-])cc2)c2ccccc21 do in these assays?
D1 potentiator: -12; D1 antagonist: -59*; D1 ag: 0; DRD3 agonist: -10; DRD3 antagonist: 5

How did CCC(c1nnnn1C1CCCC1)N1CCN(C/C=C/c2ccccc2)CC1 (stereo not drawn) do in these assays?
DRD3 agonist: -11; DRD3 antagonist: -61*

How did O=C(N/N=C/c1cc([N+](=O)[O-])ccc1O)Nc1ccccc1 do in these assays?
D1 potentiator: 1; D1 antagonist: 0; D1 ag: 0; DRD3 agonist: -17; DRD3 antagonist: -75*

What do the screens show for `O=C(Nc1ccc2c(c1)OCCO2)C(CCc1ccccc1)N1CCC(Cc2ccccc2)CC1` (stereo not drawn)?
DRD3 agonist: -14; DRD3 antagonist: -69*

How did Cc1[nH]n(-c2ccc([N+](=O)[O-])cc2)c(=O)c1C=NCCc1c[nH]c2ccccc12 do in these assays?
D1 potentiator: -7; D1 antagonist: -36*; D1 ag: -1; DRD3 agonist: 37*; DRD3 antagonist: 1

Results for Cc1ccc(NC(=O)CCS(=O)(=O)c2ccc3c(c2)oc(=O)n3C)c(Br)c1 ?
D1 potentiator: -3; D1 antagonist: -1; D1 ag: -1; DRD3 agonist: 8

What do the screens show for `CCN1C(=NCCc2c[nH]c3ccccc23)N[C@@H](c2ccccc2)C(C(=O)OC)=C1C`?
D1 potentiator: -4; D1 antagonist: -9; D1 ag: 49*!

Results for CN(CC(=O)Nc1ccc(Cl)cc1)C(=O)C1=COCCO1 ?
D1 potentiator: -4; D1 antagonist: 10; D1 ag: 3; DRD3 agonist: -7; DRD3 antagonist: 6

What do the screens show for `COc1ccc(C(=O)Nc2ccc(Cl)c(S(=O)(=O)Nc3ccccc3OC)c2)cc1`?
D1 potentiator: -7; D1 antagonist: -9; D1 ag: 11; DRD3 agonist: 24; DRD3 antagonist: 10

What do the screens show for `CCCSc1nc(=O)c2c(n1C)NC(=O)CC2c1cccc(F)c1F` (stereo not drawn)?
D1 potentiator: -1; D1 antagonist: -2; D1 ag: -1; DRD3 agonist: 6

What do the screens show for `Cc1ccc2nc(Nc3ccc4[nH]c(=O)[nH]c4c3)c(-n3nc(C)cc3C)nc2c1`?
D1 potentiator: -1; D1 antagonist: 6; D1 ag: 5; DRD3 agonist: 69*; DRD3 antagonist: 30

What do the screens show for `O=C(Nc1cccc(Cl)c1)Nc1cccc(Cl)c1`?
D1 potentiator: -22; D1 antagonist: -49*; D1 ag: 19; DRD3 agonist: -4; DRD3 antagonist: 20

How did O=C(CNC(=O)c1cccc(Cl)c1)OC(C(=O)Nc1cc(C(F)(F)F)ccc1Cl)c1ccccc1 (stereo not drawn) do in these assays?
D1 potentiator: -1; D1 antagonist: -2; D1 ag: 12

How did O=C(NCc1ccc(Cl)cc1)c1ccc(OCC2CCCO2)cc1 (stereo not drawn) do in these assays?
D1 potentiator: -5; D1 antagonist: -14; D1 ag: 4; DRD3 agonist: 4; DRD3 antagonist: 1

What do the screens show for `CCC(C)[C@H](NC(=O)Nc1cccc(Cl)c1)C(=O)O` (stereo partly drawn)?
D1 potentiator: -2; D1 antagonist: -12; D1 ag: 31*; DRD3 agonist: 9; DRD3 antagonist: 14

Results for CCOC(=O)[C@H](CCc1ccccc1)N[C@@H](C)C(=O)N1CCC[C@@H]1C(=O)O ?
D1 potentiator: -1; D1 antagonist: -6; D1 ag: -2; DRD3 agonist: 74*; DRD3 antagonist: 18

Results for COc1ccc(CCNC(=O)c2ccc3c(c2)N(Cc2ccc(F)cc2)C(=O)CS3)cc1OC ?
D1 potentiator: 1; D1 antagonist: 7; D1 ag: 2; DRD3 agonist: -19

How did O=C(CSc1ccncc1)Nc1ccc2ccccc2c1 do in these assays?
D1 potentiator: -9; D1 antagonist: -31*; D1 ag: 14; DRD3 agonist: 0; DRD3 antagonist: 6

What do the screens show for `COc1ccc(NC(=O)NCCCN2CCc3ccccc3C2)cc1`?
D1 potentiator: -8; D1 antagonist: 18; D1 ag: 0; DRD3 agonist: -12; DRD3 antagonist: -108*

What do the screens show for `CCN(CC)S(=O)(=O)c1ccc(N2CCN(CCOc3ccc(OC)cc3)CC2)nc1`?
D1 potentiator: -5; D1 antagonist: -17; D1 ag: 8; DRD3 agonist: 61*; DRD3 antagonist: -6

Results for Cn1nnc2c(N3CCN(c4ccccc4Cl)CC3)ncnc21 ?
D1 potentiator: 1; D1 ag: -2; DRD3 agonist: -6

Results for CCc1ccc(NC(=O)c2sc3nc(C)c(C(=O)Nc4ccc(C)cc4C)c(-c4ccco4)c3c2N)cc1 ?
D1 potentiator: 3; D1 antagonist: -5; D1 ag: 46*; DRD3 agonist: -1

How did COc1ccc(NC(=O)Cn2cnc3c(nc4n3CCCCC4)c2=O)c(OC)c1 do in these assays?
D1 potentiator: 1; D1 antagonist: -7; D1 ag: 0; DRD3 agonist: -6

Results for COCC(=O)Nc1nnc(-c2ccc(C(C)(C)C)cc2)s1 ?
D1 potentiator: -4; D1 antagonist: -6; D1 ag: 34*; DRD3 agonist: 0; DRD3 antagonist: -9

How did COc1cnc(-c2ccccn2)nc1Sc1ccccc1Cl do in these assays?
D1 potentiator: 3; D1 antagonist: 26; D1 ag: 32*; DRD3 agonist: -8; DRD3 antagonist: -68*

From PubChem
